Measurements from PubChem BioAssay (Tox21).
A number with no mark means an inactive call. Inconclusive results are not listed. Entries that show only a call come without a potency. Activity calls are given as the source filed them. Unless noted, the call rests on the fitted dose curve; in most records, active means well fitted curve in the direction sought with a large enough effect in the repeat runs; inconclusive means weak or mixed curves; inactive means no such curve, though single readings can be large; an effect the other way counts as inactive or inconclusive.

Assays:
[1] = qHTS assay to identify small molecule agonists of the hypoxia (HIF-1) signaling pathway - cell viability counter screen (AID 1224844; calls by dose curve; further: nearly all actives have a fitted effect of over 50% in size)
Procedure, shortened: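 Tox21 10K compounds were added to HRE-bla ME-180 cells (0.5% dialyzed FBS) and incubated 17 hrs at 37C; ATP-based CellTiter-Glo luminescence then reported cell viability in the same wells.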

[2] = qHTS assay to identify small molecule agonists of H2AX (AID 1224845; active means well fitted activation curve with a large enough effect in the signal ratio in the repeat runs, not every such curve was filed as active; the % refers to the signal ratio)
Procedure, shortened: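 Wild-type CHO-K1 cells, plated overnight, exposed 3hr at 37C to 15 concentrations (0.76% DMSO final). Lysed, then HTRF anti-pH2AX (S139) cryptate and anti-H2AX-d2 antibodies, 24 hr room temperature; 665/620 nm emission read.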

[3] = qHTS assay to identify small molecule agonists of the hypoxia (HIF-1) signaling pathway (AID 1224846; active means well fitted activation curve with a large enough effect in the signal ratio in the repeat runs, not every such curve was filed as active; the % refers to the signal ratio)
Procedure, shortened: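 Steps: seed ME-180 HRE-bla cells (2,000/well, 0.5% dialyzed FBS); incubate 5 hrs at 37C; pin-transfer compounds or DMSO; incubate 17 hrs; add LiveBLAzer B/G substrate CCF4-AM; measure reporter activation by FRET.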

[4] = qHTS RealTime-Glo MT Cell Viability Assay in HepG2 cells - 24 hour (AID 1224867); further: nearly all actives have a fitted effect of over 50% in size
Procedure, shortened: (§1)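 Cells + NanoLuc/prosubstrate dispensed (600 cells/well) → 5 h at 37 C/5% CO2 → compounds in DMSO transferred → 40 h incubation at 37 C, luminescence read at 0, 8, 16, 24, 32, 40 h.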

[5] = A CellTox Green Cytotoxicity Assay to monitor cytotoxicity in HEK293 cells - 0 hour (AID 1224869); further: nearly all actives have a fitted effect of over 50% in size
Procedure, shortened: (§2)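 Cytotoxicity was tracked continuously in HEK293 cells by a DNA-binding dye excluded from viable cells. Compounds were transferred in DMSO 5 h after seeding; fluorescence was recorded at intervals up to 40 h.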

[6] = qHTS RealTime-Glo MT Cell Viability Assay in HepG2 cells - 40 hour (AID 1224870); further: nearly all actives have a fitted effect of over 50% in size
Procedure, shortened: (§3)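 HepG2 cells (600/well) mixed with RealTime-Glo MT reagent, settled 5 h at 37 C/5% CO2 before compound addition. Nonlytic NanoLuc luminescence from viable-cell prosubstrate reduction read repeatedly during 40 h treatment at 37 C.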

[7] = qHTS RealTime-Glo MT Cell Viability Assay in HEK293 cells - 16 hour (AID 1224872); further: nearly all actives have a fitted effect of over 50% in size; further: potency means the concentration at half of the fitted maximal effect
Procedure, shortened: (§4)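 Tox21 10K qHTS, HEK293, 600 cells/well, RealTime-Glo reagent co-dispensed with cells; 5 h preincubation, compound by pintool, 37 C, luminescence at 0–40 h.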

[8] = qHTS RealTime-Glo MT Cell Viability Assay in HepG2 cells - 8 hour (AID 1224873); further: nearly all actives have a fitted effect of over 55% in size
Procedure, shortened: as §3

[9] = qHTS RealTime-Glo MT Cell Viability Assay in HEK293 cells - 40 hour (AID 1224874); details: RealTime-Glo luminescence; max response: hits give low values; further: nearly all actives have a fitted effect of over 50% in size; further: potency means the concentration at half of the fitted maximal effect
Procedure, shortened: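 Nonlytic bioluminescent viability monitoring. HEK293 at 600 cells/well with reagent; 5 h settle; compound transfer by pintool; plates held at 37 C and read at set time points.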

[10] = A CellTox Green Cytotoxicity Assay to monitor cytotoxicity in HepG2 cells - 16 hour (AID 1224876); further: nearly all actives have a fitted effect of over 45% in size; further: potency means the concentration at half of the fitted maximal effect
Procedure, shortened: (§5)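 Real-time, homogeneous cytotoxicity readout: dead-cell DNA staining by CellTox Green in HepG2 monolayers, fluorescence measured at timed intervals up to 40 h of continuous compound exposure.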

[11] = qHTS RealTime-Glo MT Cell Viability Assay in HepG2 cells - 32 hour (AID 1224877); further: nearly all actives have a fitted effect of over 55% in size
Procedure, shortened: as §1

[12] = A CellTox Green Cytotoxicity Assay to monitor cytotoxicity in HepG2 cells - 24 hour (AID 1224878); further: nearly all actives have a fitted effect of over 45% in size; further: potency means the concentration at half of the fitted maximal effect
Procedure, shortened: as §5

[13] = A CellTox Green Cytotoxicity Assay to monitor cytotoxicity in HepG2 cells - 40 hour (AID 1224879); further: nearly all actives have a fitted effect of over 40% in size; further: potency means the concentration at half of the fitted maximal effect
Procedure, shortened: as §5

[14] = qHTS assay to identify small molecule antagonists of the estrogen related receptor (ERR) signaling pathway from Tox21 library (AID 1224848); further: nearly all actives have a fitted effect of over 50% in size; further: potency means the concentration at half of the fitted maximal effect
Procedure, shortened: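 ERR reporter cell line (from NTP) seeded 2,000 cells/well, rested 6 h at 37 C/5% CO2, then pin-dosed with compounds in DMSO. After 18 h at 37 C, ONE-Glo added; luminescence read after 30 min at room temperature.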

[15] = qHTS assay to identify small molecule agonists of the estrogen related receptor (ERR) signaling pathway from Tox21 library (AID 1224849; calls by dose curve; further: nearly all actives have a fitted effect of over 15% in size); details: ERR reporter cell line, ONE-Glo luciferase, 18 h; at 92.4 µM (top of the series) unless noted
Procedure, shortened: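 Agonist signal is luciferase luminescence from an ERR reporter cell line treated 18 h at 37 C with DMSO-dissolved compounds, read 30 min after ONE-Glo addition at room temperature.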

[16] = qHTS RealTime-Glo MT Cell Viability Assay in HEK293 cells - 32 hour (AID 1224868); further: nearly all actives have a fitted effect of over 50% in size; further: potency means the concentration at half of the fitted maximal effect
Procedure, shortened: as §4

[17] = qHTS assay to identify small molecule agonists of H2AX - cell viability counter screen (AID 1224847; calls by dose curve; further: top concentration of the series differs between compounds; nearly all actives have a fitted effect of over 30% in size)
Procedure, shortened: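 Viability of CHO-K1 (wild type) cells after 3 hr compound exposure was measured by CellTiter-Glo luminescence.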

[18] = A CellTox Green Cytotoxicity Assay to monitor cytotoxicity in HEK293 cells - 40 hour (AID 1224871); further: nearly all actives have a fitted effect of over 45% in size; further: potency means the concentration at half of the fitted maximal effect
Procedure, shortened: as §2

[19] = A CellTox Green Cytotoxicity Assay to monitor cytotoxicity in HEK293 cells - 24 hour (AID 1224875); further: nearly all actives have a fitted effect of over 45% in size
Procedure, shortened: as §2

Compound | Potency [1] | outcome [2] | outcome [3] | outcome [4] | Potency [5] | Potency [6] | Potency [7] | outcome [8] | max response [9] [%] | Potency [10] | Potency [11] | Potency [12] | Potency [13] | Potency [14] | activity change, positive = activation [15] | Potency [16] | Potency [17] | Potency [18] | Potency [19] | Potency [9]
NC(=O)Nc1nc2ccccc2[nH]1 | inactive | inactive | inactive | inactive | inactive | inactive | inactive | inactive | -25.5 | inactive | inactive | inactive | inactive | – | – | – | – | – | – | –
c1ccc(CCCc2ccccn2)cc1 | inactive | inactive | inactive | inactive | inactive | – | inactive | inactive | -0.97 | inactive | inactive | inactive | inactive | inactive | 34.3% (active) | inactive | – | – | – | –
CC(O)CN(CCCN(C)C)CCCN(C)C (stereo unspecified) | inactive | – | inactive | inactive | – | – | inactive | – | -1.59 | inactive | inactive | inactive | inactive | – | – | – | inactive | inactive | inactive | –
C=C(C)[C@H]1CC=C(C)CC1 | inactive | inactive | inactive | inactive | inactive | – | inactive | inactive | 0.727 | inactive | inactive | inactive | inactive | – | – | – | inactive | inactive | inactive | –
CC1=CCC2C(C1)C2(C)C (stereo unspecified) | – | inactive | inactive | inactive | inactive | inactive | inactive | – | 1.81 | inactive | inactive | inactive | inactive | – | – | inactive | inactive | inactive | inactive | –
CC(C)(O)C(=O)c1ccc(OCCO)cc1 | – | inactive | inactive | inactive | inactive | inactive | inactive | inactive | 6.03 | inactive | inactive | inactive | inactive | – | – | inactive | inactive | inactive | inactive | –
C1C2OC2C2C1C1CC2C2OC12 (stereo unspecified) | – | inactive | inactive | inactive | inactive | inactive | inactive | inactive | 2.43 | inactive | inactive | inactive | inactive | – | – | inactive | inactive | inactive | inactive | –
CC(C)c1cccc(C(C)C)c1N | – | inactive | inactive | inactive | – | inactive | – | inactive | -0.332 | – | inactive | – | – | inactive | 0.341% | inactive | – | – | – | –
CCCCN(CCO)CCO | inactive | – | inactive | inactive | inactive | inactive | inactive | inactive | 19 | inactive | inactive | inactive | inactive | inactive | 3.71% | inactive | inactive | inactive | – | –
O=C1C(CCS(=O)c2ccccc2)C(=O)N(c2ccccc2)N1c1ccccc1 (stereo unspecified) | inactive | inactive | – | inactive | – | inactive | inactive | – | 1.04 | inactive | inactive | inactive | inactive | – | – | inactive | inactive | inactive | inactive | –
CN(C)C(=O)C(CCN1CCC(O)(c2ccc(Cl)cc2)CC1)(c1ccccc1)c1ccccc1 | – | inactive | – | – | inactive | – | 8.49 µM (active) | inactive | – | 10.7 µM (active) | – | 15.1 µM (active) | 23.9 µM (active) | 21.1 µM (active) | -39.4% [at 42.5 µM] | 10.7 µM (active) | inactive | 26.8 µM (active) | – | 10.7 µM (active)
OC/C=C/c1ccccc1 | inactive | inactive | – | inactive | inactive | inactive | inactive | inactive | 21.7 | inactive | inactive | inactive | inactive | – | – | inactive | inactive | inactive | – | –
